# Measurements: PubChem BioAssay (NCATS)
# Where “and” joins values, the source holds several entries; their conditions need not be identical. Equal entries are not always repeated. Inconclusive results are not listed. Calls of active or inactive are those of the source. Unless noted, the call rests on the fitted dose curve; in most records, active means well fitted curve in the direction sought with a large enough effect; inconclusive means small, poorly fitted or top-dose-only effect, or another doubt; inactive means no such curve, though single readings can be large; an effect the other way counts as inactive or inconclusive. Where a SMILES comes first, the peptide text is derived from it. Bridges are numbered along the chain shown (N, C = ends).
# Tests used:
# [1] = qHTS Assay for Identifying Gametocytocidal Compounds (AID 743244);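 further: on the % scale 0 is the no-effect control and ±100 the full control effect; actives lower the fluorescent signal which means gametocytes are killed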; settings: P. falciparum 3D7 stage III-V gametocytes, alamarBlue, 72 h; max response: stronger effect = lower value
# Method in brief: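 Compounds are pinned into medium, gametocytes (stage III–V, 3D7, 20,000 cells/well) added, and plates held 72 h at 37 °C in 5% CO2. AlamarBlue follows for 24 h before fluorescence reading.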
# [2] = P-glycoprotein substrates identified in KB-8-5-11 adenocarcinoma cell line, qHTS therapeutic library screen (AID 1346987); settings: KB-8-5-11 (P-gp overexpressing) viability, CellTiter-Glo, 72 h; series mostly up to 44.5 µM; further: on the % scale 0 is the no-effect control and ±100 the full control effect; nearly all actives have a fitted effect of over 65% in size
# Method in brief: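 Compounds are pinned in dose-response onto KB-8-5-11 cells (500 cells/well, colchicine-free medium) and left 72 h at 37 degree C. CellTiter-Glo luminescence then yields AC50 values.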
# [3] = qHTS assay for cell viability of HEK293 cells (AID 743288); settings: ATP luminescence (CellTiter-Glo), 18 h, stronger effect = lower value; further: on the % scale 0 is the no-effect control and ±100 the full control effect; nearly all actives have a fitted effect of over 50% in size
# Method in brief: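 After 18 h compound exposure at 37 C, parental HEK293 cells (2,000/well) are lysed with CellTiter-Glo and luminescence is read following 30 min at room temperature.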
# [4] = qHTS assay for cell viability of the p53RE-bla HCT-116 cell line (AID 743292); settings: p53RE-bla HCT-116 viability, ATP luminescence, 16 h; series mostly up to 95 µM; further: on the % scale 0 is the no-effect control and ±100 the full control effect; nearly all actives have a fitted effect of over 55% in size
# Method in brief: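 ATP-based luminescence, 16 h compound exposure at 37 C, p53RE-bla HCT-116 cells at 4,000/well.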
# [5] = qHTS of pediatric cancer cell lines to identify multiple opportunities for drug repurposing: Primary screen for SJ-GBM2 cells (AID 1347091); settings: SJ-GBM2 viability, CellTiter-Glo luminescence, 48 h; further: potency means the concentration at half of the fitted maximal effect
# Method in brief: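 Cell viability, CellTiter-Glo luminescence; 500-1,000 cells/well, 8- or 11-point titration, 48 h compound exposure at 37 degrees C, 5% CO2. Controls: DMSO neutral, bortezomib 2.3 µM final as positive.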
# [6] = qHTS profiling of the MIPE4 collection as inhibitors of Plasmodium falciparum (3D7) proliferation (AID 743344; call rule not given here;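 further: scaled between DMSO vehicle wells and 0.29 µM artemisinin as full inhibition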); settings: P. falciparum 3D7 in erythrocytes, SYBR Green DNA fluorescence, 72 h; at 28.5 µM (top of the series)
# Method in brief: (§1)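 Parasite DNA was quantified by SYBR Green I fluorescence (ex 485, em 535 nm) after overnight lysis in saponin/Triton buffer at room temperature. Cultures at 0.3% parasitemia and 2.5% hematocrit were first exposed to compound for 72 h at 37 C; signals were normalised to artemisinin (0.29 uM) and vehicle wells.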
# [7] = qHTS profiling of the MIPE4 collection as inhibitors of Plasmodium falciparum (DD2) proliferation (AID 743345; call rule not given here); settings: P. falciparum Dd2 in erythrocytes, SYBR Green DNA, 72 h; at 28.5 µM (top of the series)
# Method in brief: as §1
# [8] = qHTS profiling of the MIPE4 collection as inhibitors of Plasmodium falciparum (DD2) proliferation (Rep 2) (AID 743346; call rule not given here); settings: P. falciparum Dd2 in erythrocytes, SYBR Green DNA, 72 h; at 28.5 µM (top of the series)
# Method in brief: as §1
# [9] = qHTS profiling of the MIPE4 collection as inhibitors of Plasmodium falciparum (HB3) proliferation (AID 743347; call rule not given here;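 further: plate controls were DMSO vehicle wells for no effect and artemisinin wells for full effect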); settings: P. falciparum HB3 in erythrocytes, SYBR Green DNA, 72 h; at 28.5 µM (top of the series)
# Method in brief: as §1
structure (smiles),measurement,setting,value
COc1ccnc(CS(=O)c2nc3cc(OC(F)F)ccc3[nH]2)c1OC (stereo not drawn),max response,[1],-13.5% (inactive)
COC[C@H](c1ccc(C(F)(F)F)cc1)N1CCN(C2(C)CCN(C(=O)c3c(C)ncnc3C)CC2)C[C@H]1C,max response,[1],-5.74% (inactive)
CC(=O)OC[C@H]1O[C@@H](O[C@H]2[C@H](O)[C@@H](OC(=O)c3ccccc3C(=O)O)[C@H](O)O[C@@H]2COC(C)=O)[C@H](O)[C@@H](OC(=O)c2ccccc2C(=O)O)[C@@H]1O,max response,[1],-3.61% (inactive)
C[C@H]1C[C@@H]2[C@H]([C@@H](O)C[C@@]3(C)[C@H]2CC[C@]3(O)C(=O)COC(=O)CCC(=O)O)[C@@]2(C)C=CC(=O)C=C12,max response,[1],-6.5% (inactive)
same,Potency,[2],inactive
C=Cc1ccccc1,max response,[1],5.81% (inactive)
same,max response,[3],4.36% (inactive) and 2.49% (inactive)
same,outcome,[4],inactive
same,Potency,[2],inactive
COC(=O)C1=C(C)NC(C)=C(C(=O)O[C@H]2CCN(Cc3ccccc3)C2)[C@H]1c1cccc([N+](=O)[O-])c1,max response,[1],22.4% (inactive)
NC(=O)C[C@@H](N)C(=O)O,max response,[1],-9.98% (inactive)
Cc1[nH]cnc1C[C@H]1CCc2c(C)c3ccccc3n2C1=O,max response,[1],6.9% (inactive)
CC1=C(C(=O)OCCN(Cc2ccccc2)c2ccccc2)C(c2cccc([N+](=O)[O-])c2)C(P2(=O)OCC(C)(C)CO2)=C(C)N1 (stereo not drawn),max response,[1],12.9% (inactive)
O=C(O)CC(O)(CC(=O)O)C(=O)O,max response,[1],-12% (inactive)
same,max response,[3],-6.07% (inactive) and -4.96% (inactive) and -7.26% (inactive)
same,outcome,[4],inactive
same,Potency,[2],inactive
NCCCC[C@H](NC(=O)[C@@H]1CCCN1C(=O)[C@@H]1CSSC[C@H](NC(=O)CNC(=O)CNC(=O)CN)C(=O)N[C@@H](Cc2ccc(O)cc2)C(=O)N[C@@H](Cc2ccccc2)C(=O)N[C@@H](CCC(N)=O)C(=O)N[C@@H](CC(N)=O)C(=O)N1)C(=O)NCC(N)=O (H-GGGCYFQNCPKG-NH2; disulfide 4-9),max response,[1],-2% (inactive)
Oc1cccc(-c2c3nc(c(-c4cccc(O)c4)c4ccc([nH]4)c(-c4cccc(O)c4)c4nc(c(-c5cccc(O)c5)c5ccc2[nH]5)CC4)C=C3)c1,max response,[1],-1.27% (inactive) and -6.31% (inactive)
same,Potency,[5],21.1 µM (active)
CCCCCCCC/C=C\CCCCCCCC(=O)OC[C@@H](O)[C@H]1OC[C@H](O)[C@H]1O,max response,[1],-9.22% (inactive)
same,max response,[3],-9.48% (inactive)
same,outcome,[4],inactive
same,Potency,[2],inactive
O=S(O)CNc1ccc(S(=O)(=O)c2ccc(NCS(=O)O)cc2)cc1,max response,[1],-0.921% (inactive)
CCCCCCCCCC(=O)O,max response,[1],10.1% (inactive)
same,max response,[3],-4.02% (inactive) and 2.71% (inactive)
same,outcome,[4],inactive
same,Potency,[2],inactive
CC(=O)NC[C@H]1CN(c2ccc(N3CCSCC3)c(F)c2)C(=O)O1,"parasite growth, % of DMSO control",[6],91.5%
same,"parasite growth remaining, % of DMSO control (lower = more inhibition)",[7],103%
same,"parasite growth, % of control (lower = inhibition)",[8],186%
same,"growth, % of control",[9],110%
CCC(=O)OCC(=O)[C@@]1(OC(=O)CC)[C@H](C)C[C@H]2[C@@H]3CCC4=CC(=O)C=C[C@]4(C)[C@@]3(F)[C@@H](O)C[C@@]21C,max response,[1],-4.58% (inactive)
CN(C)CCOc1ccccc1Cc1ccccc1 (tested in a mixture with another compound),max response,[1],6.62% (inactive)
CCOc1ccc(N=C(C)Nc2ccc(OCC)cc2)cc1,max response,[1],-5.06% (inactive)
O=C(Nc1ccc(/C=C/c2ccc(NC(=O)c3cc(S(=O)(=O)O)c4cccnc4c3O)cc2S(=O)(=O)O)c(S(=O)(=O)O)c1)c1cc(S(=O)(=O)O)c2cccnc2c1O,max response,[1],-6.63% (inactive)
same,Potency,[2],inactive
